# Phagocytosis inh: inhibitors of macrophage phagocytosis. J774A.1 macrophage IgG-bead phagocytosis, imaging. inhibition, % at 5 µM. 0.07% of 110,000 active. AID 1029;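 active = inhibition above the mean of the plate negative controls plus 5 SD, cut at about 13% in these data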;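 also: phagocytic index as fraction of beads internalized from green versus red external bead signal; plate controls were DMSO negative control for no effect and cytochalasin-D positive control for full effect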
# Mac1 fbg enh: CD11b/CD18-fibrinogen binding enhancement; P05107+P11215; K562 CD11b/CD18 adhesion to fibrinogen, ATPlite luminescence; activation, % at 10 µM; 0.07% of 93,000 active; AID 1499;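 active = 10 µM primary screen giving 50% or more activity, confirmed by 40% or more on retest at that dose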
# CD11b adhes inh: inhibitors of human CD11b/CD18 binding to fibrinogen; inhibition, % at 10 µM; K562 CD11b/CD18 adhesion to fibrinogen, ATPlite luminescence; Mn2+ added to activate the integrin; 0.54% of 93,000 active;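 active = primary inhibition of 50% or more at 10 µM, then 40% or more on retest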
# MRP1 act: activators of MRP-1 | viability increase, % at 10 µM | 0.61% of 140,000 active | AID 799 | H69AR cells + doxorubicin, viability rescue, CellTiter-Glo;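 active = viability gain under doxorubicin at or above a set limit, the compound median plus 3 SD, cut at about 4.7% in these data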;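 also: MRP-1 overexpressing cells given doxorubicin 25 µM after compound pretreatment; 18-22 h compound pretreatment then 72 h with doxorubicin before readout; 0% = doxorubicin-only wells and 100% = vehicle-treated cells without doxorubicin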
# FAK blocker: blocks human focal adhesion kinase activity | Q05397 | biochemical FAK kinase activity assay | inhibition, %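 (tested at 7 µM)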 | 0.84% of 97,000 active; in the data active = inhibition above about 19%;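 also: 0% = DMSO and 100% = reference compound high control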
# MRP reversal: MRP-mediated drug resistance reversal | H69AR cells + 2 uM doxorubicin, CellTiter-Glo, 72 h | differential viability (reversal), % at 10 µM | 0.04% of 85,000 active;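 active = viability drop by adding the cancer drug above about 55%, with treated viability meeting a 40% cutoff, limit read from the data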;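 also: viability without doxorubicin minus viability with 2 µM doxorubicin for each compound; larger differential means the compound sensitizes cells more to doxorubicin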
# The depositor's hits bear a star; · = no result shown. Hits are enriched below; roughly 1.5% of the tested compounds scored in any of these assays.
SMILES,Phagocytosis inh,Mac1 fbg enh,CD11b adhes inh,MRP1 act,FAK blocker,MRP reversal
N#Cc1c(C(F)(F)F)cc(-c2ccccc2Cl)[nH]c1=O,-0.3,-2.4,61.8*,-1.2,-8.6,·
CC(C)c1ccc(S(=O)(=O)/N=C2/C=C(Sc3ncn[nH]3)C(=O)c3ccccc32)cc1,0.1,-4.5,101.8*,-3.0,·,·
Cc1ccc(Nc2cc(C)nc(-c3ccccc3O)n2)cc1,0.0,0.0,12.2,-4.4,3.2,-23.1
COc1ccc(C(=O)c2ccccc2)c2c(O)ccc(C(=O)c3ccccc3)c12,0.0,-2.9,51.0*,-3.7,2.0,0.6
N#Cc1nc(COc2ccc(Br)cc2)oc1N1CCCC1,-1.7,4.1,-12.6,7.3*,1.1,-7.4
NC1=NC(=O)/C(=C/c2cccs2)S1,0.6,-3.1,7.7,-3.3,10.9,·
COc1ccc(OC)c(-c2csc(NC(=O)C3c4ccccc4Oc4ccccc43)n2)c1,-13.4,47.0,10.0,9.4*,·,·
Cc1ccc(CNC(=O)C(=O)NCC2OCCN2C(=O)c2cccs2)cc1 (centres undefined),-9.3,-1.2,-2.4,4.4,·,·
c1coc(C2Nc3cccc4cccc(c34)N2)c1,-3.2,39.1,2.3,6.0*,3.2,-17.5
Cc1nc(C)c(C(=O)NNS(=O)(=O)c2ccccc2)s1,-9.8,·,·,5.2*,·,·
O=C(CC1SC(=O)N(c2ccccc2)C1=O)Nc1ccccc1 (centres undefined),-0.4,-1.4,-8.0,6.8*,-4.7,3.9
Cc1cc(C)nc(SCC(=O)N/N=C/c2cccs2)n1,-0.8,·,·,1.9,·,·
Cc1ccc(=O)n(C(C(=O)NCc2ccco2)C(=O)c2ccc(F)cc2)c1 (centres undefined),-1.2,3.8,-12.3,0.1,-1.1,9.4
Cc1onc(-c2c(F)cccc2Cl)c1C(=O)Nc1sc2c(c1C(N)=O)CCC2,-0.6,0.3,-1.9,-1.0,3.2,-52.7
O=C(Nc1ccon1)c1cc2c(s1)CCCC2,-0.4,-1.7,-16.9,4.8*,-0.3,1.9
C=CCOc1c(CNc2ccc(C(=O)O)cc2)cccc1OC,-10.9,·,·,0.2,·,·
O=C(c1c(O)c2ccccc2oc1=O)C1CCCCC1,0.3,-2.2,-7.2,-0.2,-1.8,-12.3
COC(=O)c1ccc(Cl)c(NC(=O)CN(c2ccc3c(c2)OCO3)S(C)(=O)=O)c1,-0.3,1.3,-26.2,-4.0,2.4,·
O=C(Nc1ccccc1N1CCCC1)c1ccco1,-0.5,4.1,0.6,-2.1,2.0,7.4
Clc1ccc(CSc2ncnc3nc[nH]c23)cc1,-12.5,·,·,0.4,·,·
COc1ccc(-c2cc(C(=O)Nc3sc4c(c3C#N)CCCC4)c3ccccc3n2)cc1,-8.1,·,·,6.0*,·,·
Cc1cccc(-n2c(SCC(=O)Nc3ncc(Cl)cc3Cl)nc3ccccc32)c1,-11.7,·,·,5.9*,·,·
Nc1cc(-c2ccccc2)nn1S(=O)(=O)c1ccc(F)cc1,-0.3,-2.4,63.0*,-1.3,4.9,6.4
CCCCCCOC(=O)c1ccc(NC(=O)c2cc(OC)c(OC)c(OC)c2Br)cc1,·,-0.9,24.0,4.9*,-1.4,·
Cn1nc(CC(=O)Nc2ccc3c(c2)OCCO3)c2ccccc2c1=O,-1.9,-11.5,95.7*,-0.9,·,·
SMILES,Phagocytosis inh,Mac1 fbg enh,CD11b adhes inh,MRP1 act,FAK blocker,MRP reversal
Cc1cc(NC(=O)c2ccc3c(c2)C(=O)N(C2CCCCC2)C3=O)no1,-1.1,1.0,-5.1,-6.7,-3.2,-4.0
c1ccc2c(c1)ncn2CCCCOc1ccc2c(c1)CCC2,-0.6,-4.0,82.0*,0.1,3.2,3.3
O=C(NCCO)c1ccc2nc(-c3ccco3)c(-c3ccco3)nc2c1,-0.2,-1.1,-12.2,-0.9,7.4,-6.3
O=C(NNC(=O)C(c1ccccc1)c1ccccc1)c1ccccn1,-4.3,·,·,-4.6,·,·
CCN(CC)CCNC(=O)c1c(C)oc2cc(Br)c(OC)cc12,-1.1,-0.1,-8.9,-4.6,2.9,-7.2
CCOC(=O)c1ccc2c(c1)C1C=CCC1C(C(=O)O)N2 (centres undefined),-0.7,116.3*,-24.4,0.1,·,·
Cc1ccc(NC(=O)CCNC(=O)c2ccc(Cl)cc2)cc1F,4.9,·,·,5.4*,·,·
CCOC(=O)c1c2c(n(C)c1COC)C(=O)C(=O)c1ccc(Br)cc1-2,·,·,·,·,52.2*,-0.4
Cc1cc(NCCCn2ccnc2)n2ncc(-c3ccccc3)c2n1,-0.4,-3.3,50.4*,-5.7,1.3,-16.8
CCc1nnc(NC(=O)CCC(=O)N2CCN(CCc3ccccc3)CC2)s1,0.1,-1.3,-4.8,-1.1,·,-4.0
CC1=C/C(=N\NC(=O)c2ccc(O)cc2)CC1,-8.5,0.7,-13.0,-0.7,·,·
CCOC(=O)c1c(NC(=O)CSc2nnc3c(n2)[nH]c2ccccc23)sc2c1CCN(C)C2,·,·,·,·,19.6*,·
CCOC(=O)C1=C(C)Nc2sc(C(=O)c3ccc(F)cc3)c(N)c2C1c1ccc(C(=O)OC)cc1 (centres undefined),-4.0,·,·,0.9,·,·
Cc1ccc(S(=O)(=O)C(C#N)c2nc3ccccc3nc2N2CC(C)OC(C)C2)cc1C (centres undefined),-0.3,-8.7,89.6*,-2.2,-5.2,-13.5
CCn1c(C)cc(/C=C2\SC(=O)N(CC(=O)Nc3ccc(C)c(C)c3)C2=O)c1C,·,·,·,0.3,-3.3,·
Cc1[nH]nc2c1C1(CCC3(CC1)OCCO3)C(C#N)=C(N)O2,4.3,-0.9,-6.5,0.1,7.1,8.1
CCOc1cccc(CNc2ccc(O)cc2)c1OCc1ccccc1Cl,·,·,·,-5.0,37.0*,·
S=C(Nc1ccccc1)N1N=CCC1c1ccccc1 (centres undefined),-1.7,-4.2,72.5*,0.3,9.2,-9.0
Cc1ccc(NC(=O)CNC(=O)c2cccs2)cc1S(=O)(=O)Nc1ccc(Cl)cc1,-2.3,·,·,7.0*,·,·
COC(=O)C1C(=O)c2c([nH]c(C(=O)OC3CCCCC3)c2C)CC1C (centres undefined),0.1,-0.4,5.7,5.2*,·,1.8
C=CCSC1=NC(=O)/C(=C/c2cccs2)S1,-3.0,·,·,8.8*,·,·
COc1ccccc1CCNC(=O)/C(=C/c1cccnc1)NC(=O)c1ccccc1,-7.9,·,·,-2.2,·,·
O=C(CSc1nnc2c3ccccc3c3ccccc3c2n1)Nc1ccccc1F,-0.2,63.5,-10.5,-2.6,9.4,·
Clc1ccc(-c2noc(CSc3nnc(Cc4cccs4)n3-c3ccccc3)n2)cc1,·,-9.4,68.9*,0.4,7.3,-9.3
Brc1cc2c(cc1COc1ccc(-c3nn[nH]n3)cc1)OCO2,·,·,·,5.0*,-0.1,-30.8
O=C(O)/C=C\C(=O)NC1CCCCC1,2.9,·,·,29.2*,·,·
Cc1sc2ncnc(NCCc3ccc(S(N)(=O)=O)cc3)c2c1C,0.2,-5.4,51.4*,-0.6,2.9,·

# Screening data (PubChem BioAssay)
